Here are results for 11 compounds from PubChem BioAssay (Tox21).

Records with an inconclusive call do not appear. The source made the active and inactive calls. Unless noted, calls follow the shape of the dose curve; as a rule, active = well fitted curve in the direction sought with a large enough effect in the repeat runs; inconclusive = weak or mixed curves; inactive = no such curve, though single readings can be large; an effect the other way counts as inactive or inconclusive.

The nature of assay [1]: qHTS assay to identify small molecule agonists of the RXR signaling pathway - cell viability counter screen (AID 1159529). Also: nearly all actives have a fitted effect of over 50% in size. Also: potency is read from the fitted curve at half-maximal effect. The procedure, abridged: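 Tox21 10K compounds were tested for cytotoxicity against GeneBLAzer RXR-alpha HEK 293T cells grown in 2% charcoal-stripped FBS. Exposure lasted 16 hr at 37 C, 5% CO2; viability read by CellTiter-Glo luminescence.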
Background: In qHTS, concentration-response curves come from the screen itself.

Assay [2] in a line: qHTS assay to identify small molecule antagonists of the retinoid acid receptor (RAR) signaling pathway - cell viability counter screen (AID 1159551). Also: nearly all actives have a fitted effect of over 35% in size. Also: potency is read from the fitted curve at half-maximal effect. The procedure, abridged: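 C3RL4 RARE-luciferase line; cpds + retinol 1 uM final, 6 h, 37 C/5% CO2; CellTiter-Glo ATP luminescence, 30 min RT.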
Assay [3] is described as follows: qHTS assay to identify small molecule antagonists of the retinoic acid receptor (RAR) signaling pathway (AID 1159552; also: nearly all actives have a fitted effect of over 50% in size; also: potency is read from the fitted curve at half-maximal effect). The procedure, abridged:
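Overnight-plated C3RL4 reporter cells get compound, then retinol to 1 uM final; plates sit 6 hr at 37 C, 5% CO2. A luciferase reagent is added and light output recorded after 30 min at room temperature.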

A short description of assay [4]: qHTS assay to identify small molecule antagonists of the estrogen related receptor (ERR) signaling pathway from Tox21 library - cell viability counter screen (AID 1224834). Also: nearly all actives have a fitted effect of over 30% in size. Also: potency is read from the fitted curve at half-maximal effect. The procedure, abridged:
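Multiplexed viability counter screen in ERR cells: 17.5 h compound exposure at 37 C, CellTiter-Fluor added, 30 min at 37 C/5% CO2, fluorescence read.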

Assay [5] addresses Luciferin 4-monooxygenase (Photinus pyralis) (UniProt P08659). In words: qHTS assay to identify small molecule inhibitors of firefly luciferase (AID 1224835). Also: nearly all actives have a fitted effect of over 25% in size. Also: potency is read from the fitted curve at half-maximal effect. The procedure, abridged: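 Quantitative HTS format; KM concentrations of both substrates. Purified P. pyralis FLuc activity quantified from luminescence images.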
A short description of assay [6]: qHTS assay to identify small molecule agonists of the constitutive androstane receptor (CAR) signaling pathway - cell viability counter screen (AID 1224836). Also: nearly all actives have a fitted effect of over 45% in size. Also: potency is read from the fitted curve at half-maximal effect. The procedure, abridged:
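Fluorescence from CellTiter-Fluor indicates live cells after 23 h exposure. The human hepatoma line expresses hCAR and a CYP2B6-2.2kb reporter. Incubation medium contains 0.75 uM PK11195 (final).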

Assay [7] can be described thus: qHTS assay to identify small molecule antagonists of the constitutive androstane receptor (CAR) signaling pathway - cell viability counter screen (AID 1224837). Also: nearly all actives have a fitted effect of over 45% in size. Also: potency is read from the fitted curve at half-maximal effect. In a few lines:
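Read-out: CellTiter-Fluor fluorescence after 23 hr at 37 C/5% CO2. Cells: HepG2 double-stable for hCAR and CYP2B6-2.2kb. Compounds tested at 15 concentrations in the presence of CITCO, final concentration 50 nM.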

A short description of assay [8]: qHTS assay to identify small molecule antagonists of the estrogen related receptor signaling pathway with the pleiotropic PPARgamma coactivator (PGC) from Tox21 10K library - cell viability counter screen (AID 1224840; active = well fitted cell-killing curve with a large enough effect in the repeat runs, not every such curve was filed as active; also: nearly all actives have a fitted effect of over 40% in size; also: potency is read from the fitted curve at half-maximal effect). In a few lines:
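Fluorescence read-out of CellTiter-Fluor viability reagent, added after cells had been exposed to compound in DMSO for 17.5 h at 37 C; 30 min development at 37 C/5% CO2. Cells: PGC/ERR line, 2,000/well.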

Assay [9] in a line: qHTS assay to identify small molecule antagonists of the estrogen related receptor signaling pathway with the pleiotropic PPARgamma coactivator (PGC) from Tox21 10K library (AID 1224841; call rule not given here; also: actives are mostly falling curves and most rising ones were filed inactive; nearly all actives have a fitted effect of over 50% in size; also: potency is read from the fitted curve at half-maximal effect). In a few lines: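 Luminescence read-out (One-Glo luciferase reagent, 30 min at room temperature) from PGC/ERR cells exposed to DMSO-dissolved test compounds for 18 h at 37 C; cells, 2,000 per well, had been preincubated 6 h before compound transfer.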

The nature of assay [10]: qHTS assay to identify small molecule agonists of the estrogen related receptor signaling pathway with the pleiotropic PPARgamma coactivator (PGC) from Tox21 10K library (AID 1224842). Also: nearly all actives have a fitted effect of over 15% in size. In a few lines:
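PGC/ERR reporter cells (NTP line) were seeded 2,000 per well, rested 6 h at 37 C/5% CO2, then pin-dosed with compounds in DMSO for 18 h at 37 C; luciferase read by One-Glo luminescence after 30 min at room temperature.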

Assay [11] has as its target Thyrotropin receptor (Homo sapiens) (UniProt P16473). In words: qHTS assay to identify small molecule agonists of the thyroid stimulating hormone receptor (TSHR) signaling pathway (AID 1224843; calls by dose curve; also: nearly all actives have a fitted effect of over 45% in size). The procedure, abridged: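 Using 15 concentrations per compound in triplicate, cAMP production was monitored in TSHR-HEK293 cells after 30 min compound incubation at RT; HTRF reagents followed, with fluorescence intensity recorded after 1 h.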

The target in assay [12] is Nuclear receptor subfamily 1 group I member 3 (Homo sapiens) (UniProt Q14994). Briefly: qHTS assay to identify small molecule antagonists of the constitutive androstane receptor (CAR) signaling pathway (AID 1224838).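 Also: HepG2 cells stably expressing hCAR with CYP2B6 luciferase reporter stimulated by CITCO; nearly all actives have a fitted effect of over 40% in size.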 Also: potency is read from the fitted curve at half-maximal effect. The procedure, abridged:
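Read-out: ONE-Glo luciferase luminescence after 30 min at room temperature. HepG2-CYP2B6-hCAR double-stable cells, compounds in 15-point titration plus 50 nM CITCO final, 24 h at 37 C/5% CO2.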

For assay [13] the target is unchanged. Briefly: qHTS assay to identify small molecule agonists of the constitutive androstane receptor (CAR) signaling pathway (AID 1224839).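 Also: HepG2 cells stably carrying human CAR and a CYP2B6 luciferase reporter; series mostly up to about 92 µM; nearly all actives have a fitted effect of over 15% in size.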 In a few lines: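 Stable hCAR/CYP2B6-2.2kb HepG2 line in DMEM with 10% FBS; compounds (15 concentrations) and 0.75 uM PK11195 final, 24 h at 37 C/5% CO2, then ONE-Glo luminescence after 30 min.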

Nuclear receptor subfamily 1 group I member 3 (Homo sapiens), sequence (Q14994 whole entry, looked up): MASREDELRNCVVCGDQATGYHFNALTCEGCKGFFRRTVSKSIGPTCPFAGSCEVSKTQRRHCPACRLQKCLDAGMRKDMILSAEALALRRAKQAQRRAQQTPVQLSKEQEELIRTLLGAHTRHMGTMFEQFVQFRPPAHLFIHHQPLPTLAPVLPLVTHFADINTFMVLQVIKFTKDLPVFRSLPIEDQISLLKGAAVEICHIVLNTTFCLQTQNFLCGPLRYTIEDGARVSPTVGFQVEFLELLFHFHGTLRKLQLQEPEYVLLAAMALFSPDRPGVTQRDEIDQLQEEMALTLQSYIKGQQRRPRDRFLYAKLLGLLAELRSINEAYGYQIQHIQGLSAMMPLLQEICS
Thyrotropin receptor (Homo sapiens), sequence (P16473 whole entry, looked up): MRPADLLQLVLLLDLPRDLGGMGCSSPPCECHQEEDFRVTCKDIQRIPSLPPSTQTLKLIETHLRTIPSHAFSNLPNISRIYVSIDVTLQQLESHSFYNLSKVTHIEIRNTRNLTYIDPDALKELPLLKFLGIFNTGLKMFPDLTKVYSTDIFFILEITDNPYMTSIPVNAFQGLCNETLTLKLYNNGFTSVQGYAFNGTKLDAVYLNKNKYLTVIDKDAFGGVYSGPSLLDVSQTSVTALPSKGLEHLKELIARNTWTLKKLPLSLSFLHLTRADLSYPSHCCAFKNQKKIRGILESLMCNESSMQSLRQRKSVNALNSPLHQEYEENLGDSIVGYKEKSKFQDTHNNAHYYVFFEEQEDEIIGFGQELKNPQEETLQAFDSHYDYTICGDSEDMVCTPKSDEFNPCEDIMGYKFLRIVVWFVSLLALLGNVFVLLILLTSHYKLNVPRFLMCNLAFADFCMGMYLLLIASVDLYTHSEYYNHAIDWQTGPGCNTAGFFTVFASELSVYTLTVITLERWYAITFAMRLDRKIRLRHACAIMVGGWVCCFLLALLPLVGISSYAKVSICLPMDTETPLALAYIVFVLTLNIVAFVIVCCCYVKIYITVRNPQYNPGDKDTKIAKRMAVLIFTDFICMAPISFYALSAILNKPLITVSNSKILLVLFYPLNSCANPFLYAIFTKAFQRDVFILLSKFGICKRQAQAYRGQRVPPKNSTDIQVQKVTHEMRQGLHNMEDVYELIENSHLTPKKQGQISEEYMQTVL
Luciferin 4-monooxygenase (Photinus pyralis), sequence (P08659 whole entry, looked up): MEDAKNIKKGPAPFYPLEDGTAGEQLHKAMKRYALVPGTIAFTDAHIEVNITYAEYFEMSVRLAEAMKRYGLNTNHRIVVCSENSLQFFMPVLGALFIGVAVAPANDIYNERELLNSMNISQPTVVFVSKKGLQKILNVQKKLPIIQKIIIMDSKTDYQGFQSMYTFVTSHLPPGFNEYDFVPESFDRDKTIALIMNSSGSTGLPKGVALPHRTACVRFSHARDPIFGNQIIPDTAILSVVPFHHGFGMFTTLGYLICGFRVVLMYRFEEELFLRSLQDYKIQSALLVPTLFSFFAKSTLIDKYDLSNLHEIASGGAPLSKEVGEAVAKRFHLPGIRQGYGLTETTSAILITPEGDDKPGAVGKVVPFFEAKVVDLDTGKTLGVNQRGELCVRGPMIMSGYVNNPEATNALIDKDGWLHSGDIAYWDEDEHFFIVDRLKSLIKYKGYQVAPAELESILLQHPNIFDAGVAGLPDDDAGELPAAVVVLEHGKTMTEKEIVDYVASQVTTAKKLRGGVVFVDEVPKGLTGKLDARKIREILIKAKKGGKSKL

As for `CCc1ccccc1C`, the Potency result in [1], in assay [2], in assay [3], in assay [4], in assay [5] and in assay [6] was “inactive” each time. Further, the Potency result in [7], in [8], in assay [9], in assay [10] and in assay [11] was “inactive” each time.

With `O=c1ssc(Cl)c1Cl`, the Potency result in assay [1], in assay [13] and in assay [10] was “inactive” throughout. Also, the Potency in assay [2] was 68.6 µM (active); in [3] it was 61.1 µM (active); in [5], 17.8 µM (active); in assay [6] it was 61.1 µM (active); in assay [7] it was 54.5 µM (active); in [12] it was 54.5 µM (active).

Take `CN(CCCC(O)c1cccnc1)N=O` (configuration not stated): the Potency entry in assay [1], in assay [2], in assay [3], in assay [4], in assay [5] and in assay [6] was “inactive” throughout. The Potency entry in assay [7] and in assay [11] was “inactive” in each case.

On to `COc1ccc(OC)c(C=O)c1`, for which the Potency entry in assay [1], in [2], in assay [3], in assay [4], in assay [5] and in assay [6] was “inactive” in each case. For the same compound, the Potency entry in assay [7] and in [8] was “inactive” throughout.

On to `c1ccc(OCC2CO2)cc1` (configuration not stated), for which the Potency entry in assay [1], in [2], in assay [3], in assay [4], in assay [6] and in [7] was “inactive” in each case. Also, the Potency entry in [12], in assay [13], in assay [8] and in assay [11] was “inactive” in each case.

Regarding `NC(=O)CCl`, the Potency entry in [1], in [2], in assay [3], in [5], in assay [6] and in [7] was “inactive” throughout. Besides, the Potency result in [12], in [13], in assay [8] and in assay [11] was “inactive” throughout.

As for `CCC[CH2][Sn]([CH2]CCC)([CH2]CCC)[O]C(=O)c1ccccc1`, the Potency in [1] is 1.23 µM (active); in assay [2] it was 4.86 µM (active); in assay [3], 0.686 µM (active); in assay [4], 2.17 µM (active); in assay [5] it was 35.6 µM (active); in assay [6], 0.77 µM (active). For the same compound, the Potency in [7] and in [8] was 1.22 µM (active) in each case. The Potency result in assay [10] and in assay [11] was “inactive” throughout.

With `CCSC(C)CC1CC(=O)C(/C(CC)=N/OC/C=C/Cl)=C(O)C1` (configuration not stated), the Potency entry in assay [1], in [2], in assay [3], in assay [4], in assay [5] and in [6] was “inactive” each time. For the same compound, the Potency result in assay [7], in [8] and in assay [11] was “inactive” each time. The Potency in [9] was 2.11 µM (active).

For the compound `O=C(Cl)c1ccc(Cl)cc1`, the Potency entry in assay [1], in assay [2], in assay [3], in [4], in assay [5] and in [6] was “inactive” each time. The Potency entry in assay [7] and in assay [11] was “inactive” each time.

For the compound `C[C@@H](Oc1ccc(Cl)cc1Cl)C(=O)O`, the Potency result in [1], in [2], in [3], in assay [4], in assay [5] and in assay [6] was “inactive” throughout. For the same compound, the Potency result in [7], in [8] and in assay [11] was “inactive” in each case.

Regarding `CC(=O)/C=C/c1ccc2c(c1)OCO2`, the Potency entry in [1], in [2], in assay [3], in assay [6], in assay [7] and in assay [12] was “inactive” throughout. Also, the Potency result in [13] and in assay [10] was “inactive” throughout. Moreover, in [5], the Potency is 45 µM (active).
